These results are taken from publication PMC7862700, “An all-to-all approach to the identification of sequence-specific readers for epigenetic DNA modifications on cytosine”.

Assay in all cases: DAPPL (digital affinity profiling via proximity ligation, sequencing); 10 mM Tris-HCl pH 7.5, 50 mM NaCl, 1 mM DTT, 4% glycerol, room temperature, 30 min; GST-TFs on glutathione beads, 16-mer random dsDNA library, 0.1% formaldehyde crosslink after washing; high values mean tight binding
The target in one assay is T1, FLI1 (Homo sapiens, UniProt Q01543 1-452).
T1 sequence: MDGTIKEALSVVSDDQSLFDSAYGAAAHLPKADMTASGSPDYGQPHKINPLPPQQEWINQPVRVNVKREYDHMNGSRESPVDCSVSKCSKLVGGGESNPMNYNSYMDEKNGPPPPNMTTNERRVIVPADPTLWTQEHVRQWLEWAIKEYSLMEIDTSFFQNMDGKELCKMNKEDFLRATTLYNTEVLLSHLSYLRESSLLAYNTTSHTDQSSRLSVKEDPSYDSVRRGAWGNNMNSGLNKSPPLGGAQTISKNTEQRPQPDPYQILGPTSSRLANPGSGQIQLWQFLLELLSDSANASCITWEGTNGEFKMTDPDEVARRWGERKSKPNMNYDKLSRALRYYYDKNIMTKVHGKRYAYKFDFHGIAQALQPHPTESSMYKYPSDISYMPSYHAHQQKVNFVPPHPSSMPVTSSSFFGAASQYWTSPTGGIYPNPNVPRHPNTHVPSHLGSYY
The conditions noted are these: protein: recombinant; tags: N-terminal GST; dsDNA, one strand shown. Put shortly: (§1)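 Each value of binding signal is a hexamer's read frequency for a factor divided by the same hexamer's frequency in the tag-only sample. Barcoded, bead-captured GST fusions of human transcription factors made in yeast were pooled with that sample and incubated with 200 nmole of a random double-stranded 16-mer DNA library in Tris/NaCl/DTT/glycerol buffer at room temperature for 30 min. Washing, 0.1% formaldehyde crosslinking, proximity ligation, PCR and Illumina NextSeq500 sequencing followed.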

Another assay addresses T2, ELK1 (Homo sapiens, UniProt P19419 1-428).
T2 sequence: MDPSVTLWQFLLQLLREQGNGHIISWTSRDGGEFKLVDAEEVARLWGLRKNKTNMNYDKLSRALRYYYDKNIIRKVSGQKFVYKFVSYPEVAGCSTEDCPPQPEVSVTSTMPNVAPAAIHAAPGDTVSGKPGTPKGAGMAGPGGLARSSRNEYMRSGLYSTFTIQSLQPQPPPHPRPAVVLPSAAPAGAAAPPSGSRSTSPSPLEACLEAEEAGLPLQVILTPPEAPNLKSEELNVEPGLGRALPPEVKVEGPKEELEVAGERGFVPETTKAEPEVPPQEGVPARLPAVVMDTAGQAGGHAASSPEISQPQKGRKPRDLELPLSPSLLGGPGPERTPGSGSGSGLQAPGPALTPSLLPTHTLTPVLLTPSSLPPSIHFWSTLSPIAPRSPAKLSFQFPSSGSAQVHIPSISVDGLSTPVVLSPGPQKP
The conditions noted are these: protein: recombinant; tags: N-terminal GST; dsDNA, one strand shown. Put shortly: as §1

A further assay addresses T3, GABPA (Homo sapiens, UniProt Q06546 1-454).
T3 sequence: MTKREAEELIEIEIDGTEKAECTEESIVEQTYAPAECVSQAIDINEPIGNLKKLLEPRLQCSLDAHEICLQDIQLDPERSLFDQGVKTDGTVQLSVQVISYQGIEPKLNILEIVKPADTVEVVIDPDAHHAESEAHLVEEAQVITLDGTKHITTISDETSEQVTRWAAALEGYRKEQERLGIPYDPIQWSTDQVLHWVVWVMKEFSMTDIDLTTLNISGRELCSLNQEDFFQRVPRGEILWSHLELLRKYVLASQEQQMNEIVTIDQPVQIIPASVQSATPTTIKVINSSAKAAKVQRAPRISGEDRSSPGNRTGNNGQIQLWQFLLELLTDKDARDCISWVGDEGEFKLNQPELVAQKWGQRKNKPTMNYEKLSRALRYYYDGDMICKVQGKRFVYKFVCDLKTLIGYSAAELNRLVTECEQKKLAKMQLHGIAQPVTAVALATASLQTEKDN
The conditions noted are these: protein: recombinant; tags: N-terminal GST; dsDNA, one strand shown. Put shortly: as §1

In a further assay the target is T4, ERG (Homo sapiens, UniProt P11308 1-479).
T4 sequence: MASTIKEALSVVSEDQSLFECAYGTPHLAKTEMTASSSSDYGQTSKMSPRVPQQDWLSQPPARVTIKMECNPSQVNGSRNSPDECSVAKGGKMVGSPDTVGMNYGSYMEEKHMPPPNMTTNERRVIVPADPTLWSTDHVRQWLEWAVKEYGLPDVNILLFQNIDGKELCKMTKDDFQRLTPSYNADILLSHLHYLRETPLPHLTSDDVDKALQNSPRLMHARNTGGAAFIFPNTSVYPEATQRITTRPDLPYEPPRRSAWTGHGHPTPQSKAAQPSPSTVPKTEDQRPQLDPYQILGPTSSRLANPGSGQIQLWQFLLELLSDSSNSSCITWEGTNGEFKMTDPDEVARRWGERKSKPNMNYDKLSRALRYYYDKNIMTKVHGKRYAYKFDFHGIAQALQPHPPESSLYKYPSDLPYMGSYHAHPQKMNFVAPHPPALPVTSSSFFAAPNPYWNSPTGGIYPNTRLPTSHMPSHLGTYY
The conditions noted are these: protein: recombinant; tags: N-terminal GST; dsDNA, one strand shown. Put shortly:
as §1

The next assay concerns the target ELF1 (Homo sapiens, UniProt P32519 1-619). The conditions noted are these: protein: recombinant; tags: N-terminal GST; dsDNA, one strand shown. The procedure, abridged: as §1
Another assay addresses T5, EHF (Homo sapiens, UniProt Q9NZC4 1-300).
T5 sequence: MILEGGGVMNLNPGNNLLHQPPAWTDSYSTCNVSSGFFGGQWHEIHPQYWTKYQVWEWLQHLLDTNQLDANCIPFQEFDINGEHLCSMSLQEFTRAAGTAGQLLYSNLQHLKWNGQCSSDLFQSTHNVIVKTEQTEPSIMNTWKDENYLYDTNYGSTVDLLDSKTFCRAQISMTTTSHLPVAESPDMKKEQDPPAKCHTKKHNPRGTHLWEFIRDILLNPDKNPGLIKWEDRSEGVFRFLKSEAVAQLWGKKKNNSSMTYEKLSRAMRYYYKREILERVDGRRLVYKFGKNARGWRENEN
The conditions noted are these: protein: recombinant; tags: N-terminal GST; dsDNA, one strand shown. The procedure, abridged:
as §1

The next assay concerns the target SPI1 (Homo sapiens, UniProt P17947 1-270). The conditions noted are these: protein: recombinant; tags: N-terminal GST; dsDNA, one strand shown. Put shortly: as §1
The next assay deals with SPIB (Homo sapiens, UniProt Q01892 1-262). The conditions noted are these: protein: recombinant; tags: N-terminal GST; dsDNA, one strand shown. Put shortly:
as §1

The next assay addresses T6, ELK3 (Homo sapiens, UniProt P41970 1-407).
T6 sequence: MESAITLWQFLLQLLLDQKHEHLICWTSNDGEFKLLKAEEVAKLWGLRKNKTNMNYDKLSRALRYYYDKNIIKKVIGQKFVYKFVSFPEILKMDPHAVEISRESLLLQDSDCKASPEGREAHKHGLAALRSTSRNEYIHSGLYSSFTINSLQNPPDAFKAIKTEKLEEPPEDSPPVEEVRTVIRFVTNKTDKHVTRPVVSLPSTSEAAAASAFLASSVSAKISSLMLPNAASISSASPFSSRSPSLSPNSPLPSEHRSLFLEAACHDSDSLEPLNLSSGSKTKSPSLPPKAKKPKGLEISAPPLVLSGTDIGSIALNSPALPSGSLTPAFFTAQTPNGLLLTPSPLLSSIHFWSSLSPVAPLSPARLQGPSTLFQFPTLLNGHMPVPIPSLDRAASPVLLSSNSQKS
The conditions noted are these: protein: recombinant; tags: N-terminal GST; dsDNA, one strand shown. Put shortly:
as §1

In another assay the target is T7, FEV (Homo sapiens, UniProt Q99581 1-238).
T7 sequence: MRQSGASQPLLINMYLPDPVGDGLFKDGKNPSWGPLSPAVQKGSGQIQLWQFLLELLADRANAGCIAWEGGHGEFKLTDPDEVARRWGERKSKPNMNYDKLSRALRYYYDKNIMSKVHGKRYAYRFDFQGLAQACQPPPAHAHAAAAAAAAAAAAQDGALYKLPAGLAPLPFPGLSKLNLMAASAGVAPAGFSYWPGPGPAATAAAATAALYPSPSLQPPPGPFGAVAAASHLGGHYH
The conditions noted are these: protein: recombinant; tags: N-terminal GST; dsDNA, one strand shown. Put shortly: as §1

The target of another assay is ETV5 (Homo sapiens, UniProt P41161 1-510). The conditions noted are these: protein: recombinant; tags: N-terminal GST; dsDNA, one strand shown. Put shortly: as §1
ETV5, sequence (P41161 whole entry): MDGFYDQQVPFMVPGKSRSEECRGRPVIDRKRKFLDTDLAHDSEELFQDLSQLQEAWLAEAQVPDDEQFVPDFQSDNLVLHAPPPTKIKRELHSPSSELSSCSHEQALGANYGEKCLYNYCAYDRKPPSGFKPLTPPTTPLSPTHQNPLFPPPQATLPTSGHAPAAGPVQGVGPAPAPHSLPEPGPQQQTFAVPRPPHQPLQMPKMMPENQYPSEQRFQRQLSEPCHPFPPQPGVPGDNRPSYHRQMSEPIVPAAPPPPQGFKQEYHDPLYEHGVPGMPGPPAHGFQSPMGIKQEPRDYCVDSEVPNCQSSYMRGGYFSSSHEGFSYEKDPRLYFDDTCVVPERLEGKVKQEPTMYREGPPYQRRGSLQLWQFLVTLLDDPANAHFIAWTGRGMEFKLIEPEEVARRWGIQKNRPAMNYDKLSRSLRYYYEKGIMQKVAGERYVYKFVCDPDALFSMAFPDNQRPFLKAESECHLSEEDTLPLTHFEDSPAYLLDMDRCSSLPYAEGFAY
For the next assay, the target named is HSF1 (Homo sapiens, UniProt Q00613 1-529). The conditions noted are these: protein: recombinant; tags: N-terminal GST; chain copies: 3; dsDNA, one strand shown. Put shortly: as §1
HSF1, sequence (Q00613 whole entry): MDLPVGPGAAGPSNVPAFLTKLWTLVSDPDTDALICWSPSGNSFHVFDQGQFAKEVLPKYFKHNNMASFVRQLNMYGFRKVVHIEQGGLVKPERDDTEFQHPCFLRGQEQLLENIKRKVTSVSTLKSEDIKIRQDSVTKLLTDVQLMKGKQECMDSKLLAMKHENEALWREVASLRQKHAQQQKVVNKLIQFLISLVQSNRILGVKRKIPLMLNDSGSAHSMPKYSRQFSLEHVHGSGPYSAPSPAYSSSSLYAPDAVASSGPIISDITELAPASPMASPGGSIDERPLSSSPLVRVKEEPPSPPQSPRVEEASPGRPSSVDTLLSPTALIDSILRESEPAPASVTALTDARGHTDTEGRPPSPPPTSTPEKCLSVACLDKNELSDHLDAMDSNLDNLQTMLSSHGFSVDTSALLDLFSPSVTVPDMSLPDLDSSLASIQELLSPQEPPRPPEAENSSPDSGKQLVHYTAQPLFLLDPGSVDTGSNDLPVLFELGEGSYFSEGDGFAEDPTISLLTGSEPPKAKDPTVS
Another assay has as its target ELF4 (Homo sapiens, UniProt Q99607 1-663). The conditions noted are these: protein: recombinant; tags: N-terminal GST; dsDNA, one strand shown. Put shortly:
as §1

A further assay addresses T8, ELK4 (Homo sapiens, UniProt P28324-2 1-405).
T8 sequence: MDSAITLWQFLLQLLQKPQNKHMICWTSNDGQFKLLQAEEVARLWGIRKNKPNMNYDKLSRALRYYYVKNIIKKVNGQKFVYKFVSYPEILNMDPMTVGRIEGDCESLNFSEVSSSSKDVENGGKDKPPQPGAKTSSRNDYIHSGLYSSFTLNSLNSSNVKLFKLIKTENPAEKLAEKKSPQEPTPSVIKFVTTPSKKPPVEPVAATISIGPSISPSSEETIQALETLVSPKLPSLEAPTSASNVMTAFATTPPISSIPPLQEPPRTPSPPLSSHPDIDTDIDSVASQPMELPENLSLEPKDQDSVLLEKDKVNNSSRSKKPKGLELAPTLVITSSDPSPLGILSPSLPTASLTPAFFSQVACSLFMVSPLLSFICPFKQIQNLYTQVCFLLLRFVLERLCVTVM
The conditions noted are these: protein: recombinant; tags: N-terminal GST; dsDNA, one strand shown. Put shortly: as §1

The target of the next assay is T9, ELF3 (Homo sapiens, UniProt P78545 1-371).
T9 sequence: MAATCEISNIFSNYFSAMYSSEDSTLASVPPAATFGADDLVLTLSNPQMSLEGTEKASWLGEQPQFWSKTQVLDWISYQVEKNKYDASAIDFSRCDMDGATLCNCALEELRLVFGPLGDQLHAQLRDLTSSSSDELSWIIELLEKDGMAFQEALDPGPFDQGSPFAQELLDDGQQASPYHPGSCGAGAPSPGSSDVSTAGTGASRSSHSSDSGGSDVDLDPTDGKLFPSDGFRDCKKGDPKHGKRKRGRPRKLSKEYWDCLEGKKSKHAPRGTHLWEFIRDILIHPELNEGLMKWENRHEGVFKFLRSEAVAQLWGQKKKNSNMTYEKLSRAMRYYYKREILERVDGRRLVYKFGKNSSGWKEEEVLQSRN
The conditions noted are these: protein: recombinant; tags: N-terminal GST; dsDNA, one strand shown. The procedure, abridged:
as §1

A further assay concerns the target ETV1 (Homo sapiens, UniProt P50549 1-477). The conditions noted are these: protein: recombinant; tags: N-terminal GST; dsDNA, one strand shown. The procedure, abridged:
as §1

ELF1, sequence (P32519 whole entry): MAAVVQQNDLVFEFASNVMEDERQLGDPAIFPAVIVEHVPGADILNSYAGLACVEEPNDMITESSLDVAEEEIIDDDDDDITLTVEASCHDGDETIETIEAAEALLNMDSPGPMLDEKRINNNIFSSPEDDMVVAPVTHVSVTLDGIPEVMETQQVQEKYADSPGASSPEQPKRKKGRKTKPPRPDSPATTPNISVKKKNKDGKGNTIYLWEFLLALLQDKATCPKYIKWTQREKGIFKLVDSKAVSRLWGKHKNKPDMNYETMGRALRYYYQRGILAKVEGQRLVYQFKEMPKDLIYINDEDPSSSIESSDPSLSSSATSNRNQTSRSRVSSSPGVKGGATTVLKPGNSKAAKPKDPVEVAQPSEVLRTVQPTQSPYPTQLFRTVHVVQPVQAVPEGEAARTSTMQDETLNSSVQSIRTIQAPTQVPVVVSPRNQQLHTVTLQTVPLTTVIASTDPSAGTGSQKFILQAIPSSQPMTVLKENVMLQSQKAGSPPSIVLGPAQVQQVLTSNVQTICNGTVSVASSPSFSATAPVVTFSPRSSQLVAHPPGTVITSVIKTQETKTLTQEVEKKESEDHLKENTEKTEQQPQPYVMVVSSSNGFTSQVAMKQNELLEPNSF
SPIB, sequence (Q01892 whole entry): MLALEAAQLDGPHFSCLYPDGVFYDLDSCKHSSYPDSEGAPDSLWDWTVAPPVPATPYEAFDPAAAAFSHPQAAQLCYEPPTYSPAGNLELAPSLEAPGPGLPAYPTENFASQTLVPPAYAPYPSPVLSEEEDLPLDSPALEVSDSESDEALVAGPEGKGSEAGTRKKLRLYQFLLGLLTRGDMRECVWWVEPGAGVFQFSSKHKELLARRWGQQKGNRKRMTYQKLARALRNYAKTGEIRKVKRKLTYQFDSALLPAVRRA
ETV1, sequence (P50549 whole entry): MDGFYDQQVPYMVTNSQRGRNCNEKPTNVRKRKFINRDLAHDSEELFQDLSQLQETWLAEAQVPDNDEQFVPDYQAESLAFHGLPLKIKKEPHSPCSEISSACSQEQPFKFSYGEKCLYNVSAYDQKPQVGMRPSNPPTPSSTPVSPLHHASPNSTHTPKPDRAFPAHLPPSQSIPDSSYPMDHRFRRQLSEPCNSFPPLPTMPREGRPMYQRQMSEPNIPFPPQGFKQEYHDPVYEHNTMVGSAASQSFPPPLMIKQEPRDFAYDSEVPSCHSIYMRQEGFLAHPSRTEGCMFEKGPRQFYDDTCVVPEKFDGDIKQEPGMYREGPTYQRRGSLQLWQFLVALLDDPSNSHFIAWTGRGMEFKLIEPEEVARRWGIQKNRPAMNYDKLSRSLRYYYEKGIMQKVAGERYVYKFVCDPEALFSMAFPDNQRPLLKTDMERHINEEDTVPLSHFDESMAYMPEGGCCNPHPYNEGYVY
ELF4, sequence (Q99607 whole entry): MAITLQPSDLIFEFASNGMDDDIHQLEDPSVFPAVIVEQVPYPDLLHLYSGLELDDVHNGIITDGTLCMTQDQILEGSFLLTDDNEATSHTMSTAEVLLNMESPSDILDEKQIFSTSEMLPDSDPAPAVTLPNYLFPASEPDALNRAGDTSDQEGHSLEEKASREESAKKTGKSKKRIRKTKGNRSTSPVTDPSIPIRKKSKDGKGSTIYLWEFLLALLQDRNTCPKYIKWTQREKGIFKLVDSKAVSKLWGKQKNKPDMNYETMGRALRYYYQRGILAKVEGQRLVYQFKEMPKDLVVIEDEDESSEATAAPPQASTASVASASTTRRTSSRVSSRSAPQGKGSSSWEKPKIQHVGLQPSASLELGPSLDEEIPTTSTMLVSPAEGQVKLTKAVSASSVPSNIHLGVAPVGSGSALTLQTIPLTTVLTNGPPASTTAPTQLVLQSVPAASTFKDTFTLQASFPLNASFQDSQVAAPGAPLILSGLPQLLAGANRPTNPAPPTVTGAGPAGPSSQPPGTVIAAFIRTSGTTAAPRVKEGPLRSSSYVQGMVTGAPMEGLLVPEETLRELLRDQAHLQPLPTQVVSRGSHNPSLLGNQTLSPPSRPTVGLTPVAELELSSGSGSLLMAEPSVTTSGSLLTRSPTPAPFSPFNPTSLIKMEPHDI

Regarding GAATTG, the binding signal with FLI1 was 1.15 fold enrichment (6-mer frequency, TF over GST control); with ELK1, 1.12 fold enrichment (6-mer frequency, TF over GST control); with GABPA, 1.09 fold enrichment (6-mer frequency, TF over GST control); with ERG, 1.1 fold enrichment (6-mer frequency, TF over GST control); with ELF1, 1.11 fold enrichment (6-mer frequency, TF over GST control); with EHF it was 1.12 fold enrichment (6-mer frequency, TF over GST control). Further, the binding signal in the assay with SPI1 was 1.17 fold enrichment (6-mer frequency, TF over GST control); in the assay with SPIB it was 1.21 fold enrichment (6-mer frequency, TF over GST control); in the assay with ELK3, 1.21 fold enrichment (6-mer frequency, TF over GST control); in the assay with FEV, 1.11 fold enrichment (6-mer frequency, TF over GST control); with ETV5, 1.18 fold enrichment (6-mer frequency, TF over GST control); with HSF1, 1.06 fold enrichment (6-mer frequency, TF over GST control). The binding signal with ELF4 was 1.11 fold enrichment (6-mer frequency, TF over GST control); with ELK4 it was 1.04 fold enrichment (6-mer frequency, TF over GST control); with ELF3, 1.17 fold enrichment (6-mer frequency, TF over GST control); with ETV1, 1.15 fold enrichment (6-mer frequency, TF over GST control).
